# This is a sample that favours compounds with a hit; in the whole collection about 2.2% have one here.
# TRPM1 prom inh = reduces MITF-dependent TRPM1 promoter luciferase signal; inhibition, % at 12.5 µM; SK-MEL-5 TRPM1 promoter luciferase, 24 h; actives 0.83% (n = 330,000);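 active = mean inhibition across replicates of 60% or more, whatever share of single replicates reaches that level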
# EWS-Fli inh = EWS/Fli transcriptional activity inhibition; A673 NR0B1-luciferase reporter, viability-normalised; actives 0.67% (n = 350,000); inhibition, % at 12.6 µM;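 active = mean inhibition of at least 50% after viability correction, with every replicate also passing that limit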;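 also: firefly luciferase signal divided by Alamar Blue viability fluorescence both relative to DMSO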
# LGR2 antag = blocks bursicon-induced cAMP signaling via Drosophila LGR2. AID 720647. HEK293 LGR2, CRE-luciferase, bursicon-stimulated, 4 h. actives 0.35% (n = 380,000). inhibition, % at 9.99 µM;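 active = drop in luminescence signal, shown as inhibition above about 50% in the replicate tests, limit read from the data, passing the limit was not always enough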;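 also: agonist challenge used bursicon conditioned medium at about half maximal strength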
# PAX8 inh HTS = PAX8 transcriptional activity inhibition; actives 1.2% (n = 360,000); inhibition, % at 12.6 µM; RMG-I TPO-luciferase reporter, SteadyGlo, 24 h; AID 652154;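 active = mean replicate inhibition at least 60% with every replicate also reaching 60%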;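 also: luciferase light reporting Pax8 driven TPO promoter activity; plate controls were median of neutral control wells for no effect and mitoxantrone controls for full effect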
# EBV LMP1 NFkB = reduces LMP1-driven NF-kappaB luciferase signal; LMP1-induced NF-kappaB luciferase reporter cells, luminescence; inhibition, % at 12.5 µM; actives 0.69% (n = 350,000); in the data active = inhibition above about 41%;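 also: 0% = neutral control wells and 100% = reference inhibitor control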
# Shn3 3UTR inh = inhibitors of Schnurri-3 3'UTR reporter in osteoblasts. actives 0.52% (n = 360,000). Clone20 osteoblast Shn3 3'UTR firefly luciferase, 24 h. inhibition, % at 12.5 µM;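 active = mean inhibition of at least 75% with every replicate also reaching 75%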;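 also: 0% = median of neutral control wells and 100% = pilot-screen positive control compound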
# DNA binding = DNA binding small molecules. salmon sperm DNA acridine orange fluorescence polarization. AC35, µM (top dose mostly 68 µM), for inactives: at the highest dose activity change, negative = DNA binding. shares compounds with EWS-Fli inh. actives 2% (n = 640);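 active = fitted curve reaches a 35% signal fall AC35 below twice the sample's top valid tested dose, actives reach about 48 µM in these data; inactive = the rest, including activity in the rising direction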;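 also: lower polarization ratio signals compound binding to DNA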
# * hit, by the source's call; ? = inconclusive; · = no result given.
SMILES,TRPM1 prom inh,EWS-Fli inh,LGR2 antag,PAX8 inh HTS,EBV LMP1 NFkB,Shn3 3UTR inh,DNA binding
Cc1ccccc1/C=C/C(=O)c1ccc([N+](=O)[O-])o1,·,71.2*,92.0*,24.2,·,·,·
COC(=O)CC1(C(=O)OC)Oc2ccc(Br)cc2C(=O)N1c1cccc(Cl)c1Cl (stereo unspecified),23.7,63.7*,19.7,40.7,7.1,17.6,-8.0%
COc1ccc(-n2nc3c(N4CCC(C(=O)NCCc5ccco5)CC4)nnc(C)c3c2C)cc1,38.0,·,1.6,43.6,1.3,9.2,·
CC(C)NC(=O)N(C)C[C@@H]1Oc2ncc(-c3ccccc3)cc2C(=O)N([C@H](C)CO)C[C@@H]1C,·,-19.3,-2.7,·,·,·,·
O=c1[nH]c(=O)n(C2C[C@H](O)[C@@H](CO)O2)cc1C(F)(F)F (stereo partly specified),8.5,62.2*,-3.4,-17.6,34.9,48.4,-9.1%
C[C@@H]1CCCCO[C@@H](CN(C)Cc2ccc(C(F)(F)F)cc2)[C@@H](C)CN([C@H](C)CO)C(=O)c2cc(NS(=O)(=O)c3ccc(F)cc3)ccc2O1,·,-13.9,14.9,-2.4,·,·,·
CC1=NN(c2ccccc2)C(=O)/C1=C\C=C\c1ccccc1,·,63.6*,28.2,-16.0,·,14.8,7.0%
C[C@H]1CCCCO[C@H](CN(C)Cc2ccc(C(F)(F)F)cc2)[C@@H](C)CN([C@@H](C)CO)C(=O)c2cc(NC(=O)Nc3ccccc3)ccc2O1,·,64.6*,13.0,59.9,·,·,-8.7%
C[C@@H]1CN([C@H](C)CO)S(=O)(=O)c2ccc(C#CC(C)(C)O)cc2O[C@H]1CN(C)Cc1ccc(-c2ccccc2)cc1,·,57.9*,1.1,·,·,·,-15.1%
Cc1noc(C)c1S(=O)(=O)Nc1cccc2c1O[C@H](CN(C)C(=O)NC1CCCCC1)[C@H](C)CN([C@H](C)CO)C2=O,·,-2.5,-17.7,11.1,·,·,·
CNC[C@H]1Oc2cc(C#Cc3ccc(OC)cc3)ccc2S(=O)(=O)N([C@@H](C)CO)C[C@@H]1C,·,-2.1,16.7,·,·,·,·
O=C(c1ccc(-n2cccn2)cc1)N1CCc2c([nH]c3ccccc23)C1c1ccccn1 (stereo unspecified),9.8,14.8,-9.8,-1.3,-9.6,·,·
O=C(CCc1ccccc1)NC(c1cccs1)c1cc(Cl)c2cccnc2c1O (stereo unspecified),56.4,58.4*,22.8,77.6*,53.9*,81.4,-4.3%
CCn1nnc2cc(C(=O)O)ccc21,-2.4,-1.8,5.3,13.2,0.9,2.5,·
C[C@H](CO)N1C[C@H](C)[C@H](CN(C)Cc2ccc3c(c2)OCO3)Oc2ccc(NC(=O)CCCCCC(=O)Nc3ccccc3N)cc2CC1=O,·,?,9.3,2.5,·,·,·
Cc1noc(C)c1S(=O)(=O)N(C)C[C@@H]1Oc2ccc(NS(=O)(=O)c3ccc(F)cc3)cc2C(=O)N([C@@H](C)CO)C[C@@H]1C,·,-13.6,-42.8,·,·,·,·
COC(=O)C[C@@H]1CC[C@@H]2[C@H](COc3ccc(NC(=O)Nc4ccc(C#N)cc4)cc3C(=O)N2C)O1,·,52.7*,-0.5,-14.7,·,·,-1.6%
O=C(NCCc1ccccc1)c1ccccc1NC(=O)C1CCCO1 (stereo unspecified),-12.3,71.3*,-45.0,-23.1,-8.8,-49.8,-15.2%
C[C@H]1CN([C@@H](C)CO)C(=O)c2cc(NS(=O)(=O)c3cccs3)ccc2O[C@H]1CN(C)Cc1ccc(C(=O)Nc2ccccc2N)cc1,·,-10.1,1.2,20.6,·,·,·
C[C@@H]1CN([C@@H](C)CO)C(=O)c2cc(NC(=O)Nc3ccc(C(F)(F)F)cc3)ccc2O[C@@H](C)CCCCO[C@H]1CN(C)Cc1ccc2c(c1)OCO2,·,-2.2,7.4,82.7*,·,·,·
COC(=O)C[C@@H]1CC[C@@H]2[C@H](COc3ccc(NC(=O)Nc4cccc(C#N)c4)cc3C(=O)N2C)O1,·,64.5*,29.1,-23.1,·,·,1.1%

# Compound activity (PubChem BioAssay)
